Assay outcomes (PubChem)
Hits are enriched below; roughly 19% of the tested compounds scored in any of these assays.
VP16 counter – VP16 counterscreen qHTS for inhibitors of ROR gamma transcriptional activity; Potency, µM (highest dose often 53.6 µM), for inactives: at the highest dose activity, negative = inhibition, most hits filed as inhibitors; 3.5% of 310,000 active; Drosophila S2 Gal4-VP16 UAS-luciferase, luminescence, 20 h;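 also: Gal4-VP16 expression switched on by copper sulfate through the metallothionein promoter; nearly all actives have a fitted effect of over 50% in size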
TDP1 inh – qHTS Assay for Inhibitors of Tyrosyl-DNA Phosphodiesterase (TDP1); Tyrosyl-DNA phosphodiesterase 1 (Homo sapiens), Q9NUW8; recombinant TDP1, AlphaScreen DNA substrate cleavage; Potency, µM (doses to about 130 µM), for the others: at the top dose activity change, negative = inhibition, actives largely listed as inhibitors; 0.28% of 350,000 active; AID 485290, 2010; also: nearly all actives have a fitted effect of over 40% in size
Target sequence (Q9NUW8 whole entry, looked up): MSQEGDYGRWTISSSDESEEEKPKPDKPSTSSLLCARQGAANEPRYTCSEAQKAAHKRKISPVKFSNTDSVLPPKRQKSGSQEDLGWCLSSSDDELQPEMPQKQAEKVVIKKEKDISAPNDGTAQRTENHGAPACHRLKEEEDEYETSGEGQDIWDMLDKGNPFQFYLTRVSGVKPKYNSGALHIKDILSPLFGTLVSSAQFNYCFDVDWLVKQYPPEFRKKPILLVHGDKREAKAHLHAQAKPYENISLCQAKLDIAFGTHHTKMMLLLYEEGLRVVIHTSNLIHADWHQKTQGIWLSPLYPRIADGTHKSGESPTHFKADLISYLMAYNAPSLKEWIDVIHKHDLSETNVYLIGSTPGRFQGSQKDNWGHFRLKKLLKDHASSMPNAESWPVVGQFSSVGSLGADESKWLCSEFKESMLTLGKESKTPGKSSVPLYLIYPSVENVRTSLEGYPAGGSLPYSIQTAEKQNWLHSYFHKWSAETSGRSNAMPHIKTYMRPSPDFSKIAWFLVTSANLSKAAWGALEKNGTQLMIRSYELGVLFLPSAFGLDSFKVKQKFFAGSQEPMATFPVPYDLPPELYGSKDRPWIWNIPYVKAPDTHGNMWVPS
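AlphaScreen read-out: signal falls as enzyme removes the 3' tyrosine-FITC from a 5'-biotinylated DNA oligo (15 nM, 5 min, RT). Enzyme was E. coli-made recombinant Tdp1 at 1 nM, exposed to compound for 15 min beforehand; beads 10 ug/ml, 10 min.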
TDP1 cell noCPT – qHTS for Inhibitors of human tyrosyl-DNA phosphodiesterase 1 (TDP1): qHTS in cells in absence of CPT. DT40 Tdp1-/- hTDP1 cells, no CPT, ATP luminescence, 48 h. Potency, µM (highest dose often 46.2 µM), for the others: at the highest dose activity change, negative = growth inhibition, usual class: inhibitors. 15% of 420,000 active. AID 686978, 2013; also: nearly all actives have a fitted effect of over 55% in size
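Growth kinetics read by CellTiter-Glo luminescence after ≥48 hr at 37 °C. Cells: DT40 Tdp1-/- stably carrying human TDP1, 400 per well, compound exposure in the absence of CPT (DMSO vehicle).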
TDP1 cell CPT – qHTS for Inhibitors of human tyrosyl-DNA phosphodiesterase 1 (TDP1): qHTS in cells in presence of CPT. 12% of 420,000 active. chicken DT40 Tdp1-/-;hTDP1 cells + 20 nM CPT, ATP luminescence, 48 h. Potency, µM (doses to about 46.2 µM), for the others: at the highest dose activity change, negative = growth inhibition, actives largely listed as inhibitors; also: nearly all actives have a fitted effect of over 55% in size
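Chicken DT40 Tdp1-/- cells complemented with human TDP1, 400 cells/well, exposed to compounds plus 20 nM camptothecin for at least 48 h at 37 C; viability read as ATP content by CellTiter-Glo luminescence.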
RORg inh – qHTS for inhibitors of ROR gamma transcriptional activity; Potency, µM (top dose mostly 53.6 µM), for the others: top-dose activity change, negative = inhibition, most hits filed as inhibitors; Drosophila S2 Gal4-RORgamma UAS-luciferase reporter, 20 h; Nuclear receptor ROR-gamma (Mus musculus), P51450; 5.4% of 310,000 active; also: nearly all actives have a fitted effect of over 60% in size
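A Gal4/UAS one-hybrid system in insect cells: metallothionein-promoter Gal4–ROR gamma fusion plus Photinus luciferase reporter. Copper sulfate 700 uM final, 20 hr ambient incubation, luminescent detection after 10 min with reagent.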
The depositor's hits bear a star; u = inconclusive; x = no result shown; [ ] = remark or other dose. Calls follow the shape of the dose curve; as a rule, active = well fitted curve in the direction sought with a large enough effect; inconclusive = small, poorly fitted or top-dose-only effect, or another doubt; inactive = no such curve, though single readings can be large; an effect the other way counts as inactive or inconclusive. % is scaled to controls: 0 for no effect and ±100 for the full control effect; potency is read from the fitted curve at half-maximal effect.

SMILES	VP16 counter	TDP1 inh	TDP1 cell noCPT	TDP1 cell CPT	RORg inh
Cc1cc(C(=O)Nc2c(C)nc3ccccn3c2=O)ccc1[N+](=O)[O-]	x	5%	-18%	-29%	x
Oc1ccc2ccccc2c1C=NNc1ccccn1	x	x	4.6µM*	3.3µM*	x
COc1ccc(CNc2nc(-c3cccnc3)nn2C(=O)c2ccco2)cc1	-8%	0%	u	-9%	-3%
Cc1ccc(NC(=O)CCc2nc(-c3cccs3)no2)c(Br)c1	0%	0%	10%	-24%	-9%
Cc1cccc(NC(=O)c2c([N+](=O)[O-])c(C(C)(C)C)nn2C)c1	-23%	-3%	-26%	-1%	3%
COC(=O)[C@@H](N)Cc1ccc(O)c(O)c1	-8%	-10%	u	27µM*	-1%
COc1ccc(C(=O)Nc2nc3ccccc3[nH]2)cc1OC	10µM*	0%[56.1 µM]	-23%	-21%	11µM*
CSc1ccc(CN2CCN(C(=O)c3ccc([N+](=O)[O-])cc3)CC2)cc1	-15%	-5%	21µM*	u	37%
CC(=O)N(Cc1ccc(F)cc1)C1=C(NCc2ccccc2)C(=O)c2ccccc2C1=O	u	9%	1.3µM*	1.6µM*	13µM*
CCn1c(COc2ccc(C)cc2)nnc1SCC(=O)Nc1cc(OC)ccc1OC	0%	5%	21µM*	u	-15%
COc1cc(CCN2C(=O)c3cccc4cccc(c34)C2=O)c(S(=O)(=O)N2CCC(C)CC2)cc1OC	2%	-1%	2.6µM*	26µM*	u
Cc1ccc(S(=O)(=O)N2CCc3ccccc3C2)cc1C	-1%	x	-13%	-19%	-6%
COc1cc(NC(=O)c2[nH]c(C)c(C(C)=O)c2C)cc(OC)c1OC	7%	-7%	-28%	-24%	-21%
COc1ccc(-c2noc(C(C)NC(=O)c3ccco3)n2)cc1 (centres undefined)	x	5%	15µM*	18µM*	x
COc1ccc(CNC(=O)CN(C(=O)CCC(=O)Nc2ccccn2)c2cccc(C)c2)cc1	-10%	3%	u	u	21%
C[n+]1c2n(c3ccccc31)N=C(c1cc(C(C)(C)C)c(O)c(C(C)(C)C)c1)CS2	7.9µM*	5%	2.6µM*	4.1µM*	u
CCCCCCCN1CCC(=O)N([C@H](CO)Cc2ccccc2)CC1	-2%	x	13µM*	21µM*	-8%
COc1ccccc1NS(=O)(=O)c1ccc(C)c(C(=O)NC2CCN(Cc3ccccc3)CC2)c1	x	0%	16µM*	21µM*	x
CCCN(CC(=O)Nc1ccccc1OC)C(=O)C1CCCC1	x	-3%	21µM*	u	x
Nc1ccc2c(c1)ncn2CCCn1cnc2cc(N)ccc21	-11%	2%	u	21µM*	7%
Cc1ccn(-c2n[nH]c(C)c2[N+](=O)[O-])n1	-5%	3%	-1%	5%	13µM*
Nc1cccc(C(=O)Nc2ccc(N)cc2Cl)c1	9%	5%	0%	-6%	18%
Cc1nn(Cc2c(F)c(F)c(F)c(F)c2F)c(C)c1NC(=O)c1ccc(COc2ccc(Cl)cc2Cl)o1	-4%	3%	15µM*	21µM*	u
COCCNc1ncncc1-c1ccccc1OC	-25%	x	4%	-27%	7%
COc1ccc(CNS(=O)(=O)c2ccc3c(c2)CCN3C(=O)C2CCC2)cc1	1%	0%	u	u	15%
SMILES	VP16 counter	TDP1 inh	TDP1 cell noCPT	TDP1 cell CPT	RORg inh
CC1(C)C(O)=C(c2nc3ccccc3[nH]2)C(=N)N1c1ccccc1	11µM*	11%	u	u	1.8µM*
CC(NC(=O)C1(S(=O)(=O)c2ccc(Cl)cc2)CC1)c1ccccc1 (centres undefined)	0%	-3%	-29%	-4%	1%
N#CC1=C(Nc2ccccc2)SC=C(c2ccc(Cl)c(Cl)c2)N=C1N1CCOCC1	-10%	7%	u	13µM*	-6%
CC1CCN(CCCn2c(=S)[nH]c3c(sc4ccc([N+](=O)[O-])cc43)c2=O)CC1	5%	0%	-26%	u	-31%
CC(C)(C)c1ccc(OCc2ccc(C(=O)N/N=C/c3ccc(O)c(O)c3)cc2)cc1	16µM*	1%	1.5µM*	1.3µM*	u
Cc1ccc(NC(=O)COC(=O)CNC(=O)c2cccc([N+](=O)[O-])c2)cc1S(=O)(=O)N1CCCCCC1	9%	6%	-20%	20%	-10%
Cc1ccc(NC(=S)NC(=O)c2ccc(-c3ccc(Cl)cc3)o2)c(O)c1	-2%	-1%	21µM*	21µM*	8%
CCOc1ccc(S(=O)(=O)NC(C)C(=O)NCc2ccc3c(c2)OCO3)cc1 (centres undefined)	-3%	x	-19%	-36%	u
CC1=CC(=O)OC1Cc1ccc2ccccc2n1 (centres undefined)	3%	-4%	u	-5%[9.04 µM]	u
O=C(c1cnn2c(C(F)(F)F)cc(-c3ccccc3)nc12)N1CCCc2ccccc21	-3%	2%	-4%	u	-9%
COc1ccc(CCNc2nc(SCc3ccccc3F)nc3ccccc23)cc1OC	x	6%	3.7µM*	3.7µM*	x
O=[N+]([O-])c1cc(/C=N/Nc2nc3ccccc3[nH]2)c(O)cc1O	3.2µM*	6%	4.6µM*	4.6µM*	3.5µM*
CCOc1cc(/C=C2\SC(=NC)N(C)C2=O)c(Br)cc1OC(C)=O	u	2%	21µM*	u	u
Cc1cc(C)cc(OCC(=O)Nc2ccncc2)c1	u	x	u	-19%	u
O=C(Nc1cccc(-c2cnc3ccccc3n2)c1)C1CC(=O)N(c2ccccc2)C1 (centres undefined)	-13%	3%	23µM*	21µM*	u
CC(C)OC(=S)N/C(=N\S(=O)(=O)c1ccccc1)c1ccccc1	22%[0.365 µM]	3%	-1%	7%	0.45µM*
Cc1ccc(-c2nnc(Nc3cccc(Cl)c3)c3ccccc23)cc1S(=O)(=O)N1CCOCC1	x	-2%[12.3 µM]	4.1µM*	16µM*	x
